Consider six molecules from PubChem BioAssay (Tox21).

A short description of test [1]: qHTS assay to identify small molecule antagonists of the vitamin D receptor (VDR) signaling pathway - cell viability counter screen (AID 743225). Also: nearly all actives have a fitted effect of over 50% in size. The method in brief:
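Same-well multiplex: following 16 h treatment of HEK 293T cells carrying a UAS-driven beta-lactamase reporter with compound and agonist (3 nM final), and a 2 h FRET substrate step, CellTiter-Glo was added and luminescence read after 30 min.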
In general terms: qHTS replaces the single test concentration by a dilution series.

Test [2] can be described thus: qHTS assay to identify small molecule agonists of the NFkB signaling pathway - cell viability counter screen (AID 1159515; calls by dose curve; also: series mostly up to about 61 µM; nearly all actives have a fitted effect of over 55% in size). The method, boiled down:
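5 hr compound treatment of NFkB-bla ME-180 cells (2,000/well, seeded overnight beforehand), followed by reporter substrate for 1.5 hr. CellTiter-Glo added afterward; luminescence after 30 min RT.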

A short description of test [3]: qHTS assay to identify small molecule agonists of the endoplasmic reticulum stress response signaling pathway (AID 1159516; active = well fitted activation curve with a large enough effect in the signal ratio in the repeat runs, not every such curve was filed as active; the % refers to the signal ratio). The method in brief: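 Reporter HeLa cells (ESRE-beta-lactamase) underwent 5 hr compound incubation at 37 C and 5% CO2 in quantitative HTS format. Detection followed 2 hr of FRET substrate loading at room temperature.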
Test [4] can be described thus: qHTS assay to identify small molecule agonists of the endoplasmic reticulum stress response signaling pathway - cell viability counter screen (AID 1159517; calls by dose curve; also: series mostly up to about 61 µM; nearly all actives have a fitted effect of over 50% in size). The method in brief: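 HeLa cells carrying an ESRE-driven beta-lactamase reporter receive compound for 5 hr at 37 C. Cell viability is then gauged with CellTiter-Glo by luminescence, 30 min at room temperature.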

A short description of test [5]: qHTS assay to identify small molecule antagonists of the retinoid-related orphan receptor gamma (ROR-gamma) signaling pathway - cell viability counter screen (AID 1159520). Also: nearly all actives have a fitted effect of over 50% in size. The method, boiled down: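 Cytotoxicity was read from cellular ATP (CellTiter-Glo luminescence) after 16 hr at 37 C with 1 uM doxycycline induction. The inducer was added 2 hr after compound transfer to Tet-on ROR gamma CHO cells.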

In test [6] the target is Nuclear receptor ROR-gamma (Homo sapiens) (UniProt P51449). Description: qHTS assay to identify small molecule antagonists of the retinoid-related orphan receptor gamma (ROR-gamma) signaling pathway (AID 1159521;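 also: CHO cells with doxycycline inducible ROR-gamma driving an RORE luciferase reporter; top concentration of the series differs between compounds; nearly all actives have a fitted effect of over 50% in size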). The method in brief:
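Inducible-expression reporter assay: doxycycline (1 uM final) switched on RORγ in CHO cells bearing a ROR response element-luciferase construct, with test compounds present from 2 h beforehand. Decreased luminescence after 16 h defined antagonist activity.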

Test [7] is described as follows: qHTS assay to identify small molecule agonists of the AP-1 signaling pathway - cell viability counter screen (AID 1159525; calls by dose curve; also: nearly all actives have a fitted effect of over 55% in size). The method, boiled down: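 Luminescent ATP readout (Cell Titer Glo, 30 min RT), normalised to DMSO and tetra n-octyl ammonium bromide controls. Cells were ME-180 AP-1-bla in 0.5% dialyzed FBS Opti-MEM, with a 5 h, 37 °C compound exposure.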

The nature of test [8]: qHTS assay to identify small molecule agonists of the AP-1 signaling pathway (AID 1159526; calls by dose curve).
Test [9] addresses Retinoic acid receptor RXR-alpha (Homo sapiens) (UniProt P19793). In words: qHTS assay to identify small molecule agonists of the RXR signaling pathway (AID 1159527; calls by dose curve; also: nearly all actives have a fitted effect of over 35% in size). The method in brief:
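Compounds in DMSO were added to RXR-alpha-UAS-bla HEK 293T cells kept in 2% charcoal-stripped serum, and incubated 16 hr at 37 C with 5% CO2. Reporter signal came from a 2 hr B/G FRET substrate step.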

Test [10] is described as follows: qHTS assay to identify small molecule agonists of the RXR signaling pathway - cell viability counter screen (AID 1159529). The method in brief:
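Counter screen: CellTiter-Glo luminescence. Cells: RXR-alpha-UAS-bla HEK 293T. Medium: 2% charcoal-stripped FBS. Treatment: 16 h, 37 C. Reagent incubation: 30 min, RT.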

Test [11] in a line: qHTS assay to identify small molecule antagonists of the retinoid acid receptor (RAR) signaling pathway - cell viability counter screen (AID 1159551). Also: nearly all actives have a fitted effect of over 35% in size. The method, boiled down: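 Seed C3RL4 cells; next day add compound, then retinol to 1 uM final; incubate 6 h at 37 C; add CellTiter-Glo; read luminescence after 30 min at RT.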
A short description of test [12]: qHTS assay to identify small molecule antagonists of the retinoic acid receptor (RAR) signaling pathway (AID 1159552; also: nearly all actives have a fitted effect of over 50% in size). The method, boiled down: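 Antagonism of retinol-induced RARE reporter activity was measured in C3RL4 cells. Exposure to compounds and 1 uM final retinol lasted 6 hr at 37 C, with luminescence as endpoint.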
The nature of test [13]: qHTS assay to identify small molecule agonists of the retinoic acid receptor (RAR) signaling pathway (AID 1159553). Also: potency is read from the fitted curve at half-maximal effect. The method in brief: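 Activation of retinol signaling was monitored via a RARE luciferase reporter in C3RL4 cells. After 6 hr compound treatment at 37 C, detection reagent was added for 30 min at room temperature before luminescence reading.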
Test [14] in a line: qHTS assay to identify small molecule antagonists of the estrogen related receptor (ERR) signaling pathway from Tox21 library - cell viability counter screen (AID 1224834). Also: nearly all actives have a fitted effect of over 30% in size. The method, boiled down: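 CellTiter-Fluor fluorescence measured; ERR cells; 17.5 h compound incubation at 37 C; 30 min reagent step.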
Test [15] addresses Luciferin 4-monooxygenase (Photinus pyralis) (UniProt P08659). Description: qHTS assay to identify small molecule inhibitors of firefly luciferase (AID 1224835). Also: nearly all actives have a fitted effect of over 25% in size. Also: potency is read from the fitted curve at half-maximal effect. The method, boiled down:
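Inhibition of purified Photinus luciferase is measured by luminescence. Substrate levels (D-luciferin, ATP) sit at their KM values. Each compound is tested in a concentration series.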

Test [16] is described as follows: qHTS assay to identify small molecule agonists of the constitutive androstane receptor (CAR) signaling pathway - cell viability counter screen (AID 1224836). Also: series mostly up to about 92 µM; nearly all actives have a fitted effect of over 45% in size. The method, boiled down: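 Double-stable HepG2 hepatoma cells (hCAR plus CYP2B6-2.2kb) are treated for 23 h at 37 C with test compounds in 15-point concentration series. PK11195 at 0.75 uM final is co-added. Cell viability is quantified by CellTiter-Fluor.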

Test [17] in a line: qHTS assay to identify small molecule antagonists of the constitutive androstane receptor (CAR) signaling pathway - cell viability counter screen (AID 1224837). Also: series mostly up to about 92 µM; nearly all actives have a fitted effect of over 45% in size. The method, boiled down: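 Using CellTiter-Fluor, viability is scored in HepG2 cells stably carrying hCAR and a 2.2kb CYP2B6 reporter after 23 hr compound exposure across 15 concentrations, with CITCO present at 50 nM.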

Test [18] deals with Nuclear receptor subfamily 1 group I member 3 (Homo sapiens) (UniProt Q14994). In words: qHTS assay to identify small molecule antagonists of the constitutive androstane receptor (CAR) signaling pathway (AID 1224838).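 Also: HepG2 cells stably expressing hCAR with CYP2B6 luciferase reporter stimulated by CITCO; nearly all actives have a fitted effect of over 40% in size.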 The method, boiled down:
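Reporter luminescence was quantified after 24 h exposure of hCAR/CYP2B6-2.2kb double-stable HepG2 cells to compounds at 15 concentrations in the presence of 50 nM CITCO final.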

Test [19] has the same target. Description: qHTS assay to identify small molecule agonists of the constitutive androstane receptor (CAR) signaling pathway (AID 1224839). Also: nearly all actives have a fitted effect of over 15% in size. Also: potency is read from the fitted curve at half-maximal effect. As to activation: series mostly up to about 92 µM. The method in brief: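 Readout: firefly luciferase luminescence via ONE-Glo. System: HepG2 double-stable for hCAR and CYP2B6-2.2kb. Conditions: 15-point compound titration, PK11195 at 0.75 uM final, 24 h incubation.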
Test [20] is described as follows: qHTS assay to identify small molecule antagonists of the estrogen related receptor signaling pathway with the pleiotropic PPARgamma coactivator (PGC) from Tox21 10K library - cell viability counter screen (AID 1224840; active = well fitted cell-killing curve with a large enough effect in the repeat runs, not every such curve was filed as active; also: nearly all actives have a fitted effect of over 40% in size). The method in brief:
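Here the PGC/ERR cells serve as a cytotoxicity control: they are exposed to compounds for 17.5 hours at 37 C, and live-cell signal is quantified using CellTiter-Fluor fluorescence.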

SMILES strings stand for the structures. Records with an inconclusive call do not appear. A number with no mark means an inactive call. Active and inactive are the calls of the source. Unless noted, calls follow the shape of the dose curve; as a rule, active = well fitted curve in the direction sought with a large enough effect in the repeat runs; inconclusive = weak or mixed curves; inactive = no such curve, though single readings can be large; an effect the other way counts as inactive or inconclusive.

Chain of Luciferin 4-monooxygenase (Photinus pyralis) (P08659 whole entry, looked up): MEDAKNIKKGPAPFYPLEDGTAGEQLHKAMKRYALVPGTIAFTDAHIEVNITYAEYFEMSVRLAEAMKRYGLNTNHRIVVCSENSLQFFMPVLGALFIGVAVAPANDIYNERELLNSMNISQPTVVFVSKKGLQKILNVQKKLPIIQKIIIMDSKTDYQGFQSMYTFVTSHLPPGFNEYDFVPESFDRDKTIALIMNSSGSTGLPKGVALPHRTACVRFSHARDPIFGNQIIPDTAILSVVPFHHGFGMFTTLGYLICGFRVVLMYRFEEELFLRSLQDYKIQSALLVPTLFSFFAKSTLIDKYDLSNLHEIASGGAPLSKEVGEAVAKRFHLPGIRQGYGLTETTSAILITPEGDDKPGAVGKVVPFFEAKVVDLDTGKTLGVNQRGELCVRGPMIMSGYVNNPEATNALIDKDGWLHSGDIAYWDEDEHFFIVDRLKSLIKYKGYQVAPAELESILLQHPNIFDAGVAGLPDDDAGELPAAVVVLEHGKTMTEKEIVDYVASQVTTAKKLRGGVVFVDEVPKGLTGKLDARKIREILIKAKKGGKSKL
Chain of Nuclear receptor subfamily 1 group I member 3 (Homo sapiens) (Q14994 whole entry, looked up): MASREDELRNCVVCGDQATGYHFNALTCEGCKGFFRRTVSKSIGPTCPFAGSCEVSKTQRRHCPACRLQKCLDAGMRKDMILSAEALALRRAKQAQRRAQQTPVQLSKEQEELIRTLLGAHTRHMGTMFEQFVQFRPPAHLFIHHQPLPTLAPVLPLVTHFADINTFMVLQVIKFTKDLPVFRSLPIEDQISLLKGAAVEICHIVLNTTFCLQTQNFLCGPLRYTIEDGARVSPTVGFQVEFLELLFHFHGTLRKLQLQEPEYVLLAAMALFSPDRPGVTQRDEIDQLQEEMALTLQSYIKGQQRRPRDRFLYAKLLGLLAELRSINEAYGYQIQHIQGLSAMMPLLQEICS
Chain of Retinoic acid receptor RXR-alpha (Homo sapiens) (P19793 whole entry, looked up): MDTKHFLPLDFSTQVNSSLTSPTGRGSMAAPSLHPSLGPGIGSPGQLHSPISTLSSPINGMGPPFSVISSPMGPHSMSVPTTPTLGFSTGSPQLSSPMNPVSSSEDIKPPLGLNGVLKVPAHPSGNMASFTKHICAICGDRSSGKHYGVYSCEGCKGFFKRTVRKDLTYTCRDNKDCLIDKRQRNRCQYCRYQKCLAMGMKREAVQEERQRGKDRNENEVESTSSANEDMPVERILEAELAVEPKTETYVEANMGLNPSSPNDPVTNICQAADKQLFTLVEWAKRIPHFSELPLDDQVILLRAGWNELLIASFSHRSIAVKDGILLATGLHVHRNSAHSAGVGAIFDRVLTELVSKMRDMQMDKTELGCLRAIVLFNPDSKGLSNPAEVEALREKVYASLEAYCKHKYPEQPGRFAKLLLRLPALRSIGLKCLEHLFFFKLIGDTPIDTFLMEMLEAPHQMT

For the molecule `Clc1cc(Cl)c(Cl)c(Cl)c1Cl`, the molecule was called inactive in test [1], in [2], in test [4], in test [5], in test [6] and in test [7]. The molecule was called inactive in [11], in test [12], in [14], in [16], in test [17] and in [18]. For the same molecule, the molecule was called inactive in test [20]. The Potency result in [3], in [8], in [9], in test [10], in test [13] and in [15] was “inactive” each time. In addition, the Potency entry in test [19] is “inactive”.

Regarding `CCCCC(O)/C=C(C)/C=C/C=C/C(=O)N1CCCC1=O` (configuration not stated), the outcome in test [1], in test [2], in [4], in [5], in [6] and in [7] was inactive. For the same molecule, the molecule was classed as inactive in [11], in [12], in [14], in test [16], in test [17] and in test [18]. For the same molecule, the molecule was called inactive in test [20]. Further, the Potency entry in test [3], in test [8], in test [9], in test [10], in [13] and in test [15] was “inactive” throughout.

On to `Cc1ccccc1C#N`, for which the outcome in test [2], in [4], in [5], in test [6], in [7] and in [11] was inactive. For the same molecule, the molecule was classed as inactive in [12], in test [14], in test [16], in test [17], in test [18] and in test [20]. For the same molecule, the Potency entry in [3], in test [8], in test [9], in [10], in test [13] and in test [15] was “inactive” in each case. For the same molecule, the Potency entry in [19] was “inactive”.

In the case of `CN(C)CCc1c[nH]c2ccc(CS(=O)(=O)N3CCCC3)cc12`, the molecule was classed as inactive in test [1], in [2], in test [4], in test [5], in test [6] and in test [7]. The molecule was classed as inactive in test [11], in test [12], in test [14], in test [16], in test [17] and in test [18]. Besides, the molecule was classed as inactive in test [20]. Further, the Potency entry in test [3], in test [8], in test [9], in [10], in [13] and in test [15] was “inactive” in each case. For the same molecule, the Potency result in test [19] is “inactive”.

As for `CC(C)(C)c1ccc(C(=O)CCCCl)cc1`, the molecule was called inactive in [1], in [2], in [4], in test [5], in test [6] and in test [7]. In addition, the molecule was classed as inactive in test [11], in [12], in [14], in test [16], in [17] and in [18]. The molecule was called inactive in test [20]. Moreover, the Potency entry in test [3], in [8], in test [9] and in [10] was “inactive” each time. Besides, the values for the Potency in test [13], in [15] and in test [19] were 5.96 µM (active), 7.76 µM (active) and 21.1 µM (active), respectively.

As for `CC1=C(O)C(=O)CO1`, the call in test [1], in [2], in test [4], in test [5], in test [6] and in [7] was inactive. Further, the call in test [11], in [12], in test [14], in test [16], in test [17] and in [18] was inactive. Further, the outcome in [20] was inactive. For the same molecule, the Potency result in test [3], in test [8], in [9], in [10], in test [13] and in test [15] was “inactive” each time.
